Screening data deposited in PubChem by The Scripps Research Institute Molecular Screening Center.
Shown are actives, neighbours in structure and some others; about 3.5% of the full set was active somewhere.
MITF primary – blocks human microphthalmia-associated transcription factor; inhibition, % at 2.6 µM; AID 1259374; AlphaScreen MITF homodimerization, bead proximity signal; actives 0.91% (n = 650,000); O75030; in the data active = inhibition above about 50%;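 also: 0% = vehicle wells with protein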
GPR151 ag – human GPR151 activation; activation, % at 11.2 µM; Q8TDV0; PathHunter beta-arrestin GPR151 cells, luminescence; actives 1% (n = 650,000); in the data active = activation above about 4.9%;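 also: 0% = median of compound wells and 100% = cells with positive control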
Target sequence (Q8TDV0 whole entry, looked up): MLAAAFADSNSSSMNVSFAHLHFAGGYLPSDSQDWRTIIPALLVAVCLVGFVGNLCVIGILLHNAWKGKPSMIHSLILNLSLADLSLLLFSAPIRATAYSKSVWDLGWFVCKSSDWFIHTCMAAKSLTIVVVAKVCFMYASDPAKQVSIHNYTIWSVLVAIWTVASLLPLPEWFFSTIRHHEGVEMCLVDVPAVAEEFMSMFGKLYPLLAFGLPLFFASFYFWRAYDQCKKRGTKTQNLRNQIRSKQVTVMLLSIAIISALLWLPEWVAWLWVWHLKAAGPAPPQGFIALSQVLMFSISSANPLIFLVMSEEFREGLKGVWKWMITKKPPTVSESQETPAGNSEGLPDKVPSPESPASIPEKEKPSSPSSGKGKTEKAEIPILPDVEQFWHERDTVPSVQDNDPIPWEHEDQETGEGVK
FBW7 act – human FBW7 E3 ligase activation, primary screen; AID 1259310; AlphaScreen FBW7–phospho-cyclin E peptide binding, activator screen; actives 0.13% (n = 650,000); Q969H0; normalized activity (activation), % at 26.1 µM; in the data active = normalized activity above about 1.9%;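 also: purified mutant Fbw7 with reduced substrate affinity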
TEAD-YAP block – TEAD-YAP interaction inhibition | HEK-TIYL cells, TEAD-Gal4/YAP UAS-luciferase luminescence | inhibition, % at 9.12 µM | actives 1.4% (n = 640,000) | AID 1259422; in the data active = inhibition above about 32%;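 also: 0% = median of test compound wells and 100% = reference inhibitor wells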
* marks the source's active call; other numbers are inactive results; ! = not confirmed by another sample.

SMILES	MITF primary	GPR151 ag	FBW7 act	TEAD-YAP block
COc1cc(C(=O)N/N=C(\C)Cc2ccccc2)cc(OC)c1OC	12	0	0	58*
O=C(CSc1cccc2cccnc12)N/N=C/c1c(O)ccc2ccccc12	12	0	0	34*
COc1cc(C(=O)N2N=C(C)CC2(O)C(F)(F)F)ccc1O (stereo not given)	0	0	0	-15
CCOc1ccc(/C=C2\Oc3c(ccc(O)c3CN3CCN(CCO)CC3)C2=O)cc1	-8	-1	0	-6
NS(=O)(=O)c1ccc(NS(=O)(=O)c2ccc(O)c(C(=O)O)c2)cc1	2	1	0	8
COc1ccc(C2=NS(=O)(=O)N(C)C(C(=O)NC(C)(C)CO)=C2)cc1	4	-2	0	4
O=C(CCn1cnc2ccccc2c1=O)N1CCN(Cc2csc(-c3ccccc3)n2)CC1	-4	0	0	21
O=C(N/N=C/c1c(O)ccc2ccccc12)C(O)c1ccccc1 (stereo not given)	-27	0	0	4
CCOC(=O)C1C(=O)CC(C)(O)C(C(=O)OCC)C1c1ccc(C)cc1 (stereo not given)	8	0	0	13
CN1CCCN(C(=O)C2CC23CCN(Cc2cc4ccccc4o2)CC3)CC1 (stereo not given)	0	-2	0	5
CC(C)n1cnc2c(Nc3ccc(F)cc3)ncnc21	18	-6	0	54*
CCC(C)NC(=O)c1ccc2nc(NC(=O)c3cc([N+](=O)[O-])cc([N+](=O)[O-])c3)sc2c1 (stereo not given)	1	1	0	9
COc1ccccc1Nc1nc2nonc2nc1Nc1cccc(Br)c1	2	0	0	21
C=CCn1c(SCC)nnc1-c1ccc([N+](=O)[O-])cc1	9	1	0	0
COc1cc(COc2ccc3c(C)cc(=O)oc3c2)cc(OC)c1OC	-8	2	0	56*
Cc1cc(C)c(S(=O)(=O)N2CCN(C(=O)c3ccco3)CC2)c(C)c1	19	0	0	1
NS(=O)(=O)c1cccc2c1c([N+](=O)[O-])cc1[nH]c(=O)c(=O)[nH]c12	69*!	0	1	-2
CCOc1cc(-c2nnc(SCC(=O)NCc3ccccc3)nc2-c2ccc(OC)c(OCC)c2)ccc1OC	13	0	0	52*
c1cn(-c2ccc(Nc3nc(Nc4ccc5c(c4)OCO5)c4ncn(-c5ccsc5)c4n3)cc2)cn1	13	-1	0	53*
Cc1cc(C)nc(NS(=O)(=O)c2ccc(NC(=O)c3ccc(C)c(C)c3)cc2)n1	-4	0	0	-10
CC(=O)Oc1ccc(C(=O)N2CCN(c3cccc(C)c3C)CC2)cc1	7	1	0	51*
Cc1ccc2c(c1)C(C)CC(C)(C)N2C(=O)c1sc2ccccc2c1Cl (stereo not given)	2	0	0	11
COc1ccc(-n2c(SCC(=O)Nc3ccc([N+](=O)[O-])cc3Cl)nc3[nH]ncc3c2=O)cc1	5	0	0	32*
Clc1ccc(CN2CCN(/N=C/c3c(Cl)nc4sccn34)CC2)cc1	9	2	0	40*
CN(C(=O)c1cccc2ncccc12)c1nc2c(s1)CCc1occc1-2	12	0	7.5*	-7
SMILES	MITF primary	GPR151 ag	FBW7 act	TEAD-YAP block
CC1=C(C#N)C(=O)NC(=O)/C1=C\c1ccc(-c2ccccc2)o1	5	-1	0	1
O=C(CNC1CCCC1)Nc1ccc(C(=O)N2CCCCC2)cc1	46	-1	0	2
Cc1cc2c(c(=O)n1C)C1(C(=O)N(Cc3cccc(F)c3)c3ccccc31)C(C#N)=C(N)O2 (stereo not given)	0	1	0	5
COc1ccccc1N1CCN(C(=O)CS(=O)(=O)Cc2ccccc2)CC1	-1	-1	0	-3
COc1ccc(CCn2c(SCC(=O)N3CCN(c4ccccc4OC)CC3)nc3ccsc3c2=O)cc1OC	7	-1	0	51*
CC(C)n1c(O)c(N=NC(=O)Cc2csc(N3CCOCC3)n2)c2ccccc21	17	-1	0	82*
O=[N+]([O-])c1ccccc1/C=C/CN1CCSCC1	40	1	0	-6
CCOc1ccc(N(C(C)=O)C2=C(N3CCN(C)CC3)C(=O)c3ccccc3C2=O)cc1	9	-4	0	90*
